Test results published in PubChem BioAssay (NCI).
About 83,000 compounds went through this panel and 20% of them were active in at least one assay; those are over-represented in the sample as a whole.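 The test compound was applied at a single concentration to cells in 96-well plates for 48 hours, and percent growth was recorded.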 Unmarked numbers belong to inactive results. Activity calls are given as the source filed them. The calls were made as follows: active = growth percent below 10; inactive = the rest.

Assays:
Assay in all cases: NCI-60 one-dose screen, 48 h (100 = growth as untreated, 0 = no growth, -100 = all killed)
Conditions in all cases: 10 µM unless noted
SK-MEL-2 melanoma = tested on: SK-MEL-2 melanoma
EKVX NSCLC = tested on: EKVX NSCLC
SN12C renal = tested on: SN12C renal
UO-31 renal = tested on: UO-31 renal
TK-10 renal = tested on: TK-10 renal
ACHN renal = tested on: ACHN renal
CAKI-1 renal = tested on: CAKI-1 renal
A498 renal = tested on: A498 renal
CCRF-CEM leukemia = tested on: CCRF-CEM leukemia
MOLT-4 leukemia = tested on: MOLT-4 leukemia
SR leukemia = tested on: SR leukemia
RPMI-8226 leukemia = tested on: RPMI-8226 leukemia
OVCAR-5 ovarian = tested on: OVCAR-5 ovarian
OVCAR-4 ovarian = tested on: OVCAR-4 ovarian
SK-OV-3 ovarian = tested on: SK-OV-3 ovarian
IGROV1 ovarian = tested on: IGROV1 ovarian
OVCAR-3 ovarian = tested on: OVCAR-3 ovarian
HS 578T breast = tested on: HS 578T breast
NCI/ADR-RES ovarian = tested on: NCI/ADR-RES ovarian
OVCAR-8 ovarian = tested on: OVCAR-8 ovarian

SMILES | growth (SK-MEL-2 melanoma) | growth (EKVX NSCLC) | growth (SN12C renal) | growth (UO-31 renal) | growth (TK-10 renal) | growth (ACHN renal) | growth (CAKI-1 renal) | growth (A498 renal) | growth (CCRF-CEM leukemia) | growth (MOLT-4 leukemia) | growth (SR leukemia) | growth (RPMI-8226 leukemia) | growth (OVCAR-5 ovarian) | growth (OVCAR-4 ovarian) | growth (SK-OV-3 ovarian) | growth (IGROV1 ovarian) | growth (OVCAR-3 ovarian) | growth (HS 578T breast) | growth (NCI/ADR-RES ovarian) | growth (OVCAR-8 ovarian)
O=c1ccn(Cc2cn(-c3c4ccccc4nc4ccccc34)nn2)c(=O)[nH]1 | 98% | 103% | 92.7% | 88% | 93.8% | 95.4% | 96.8% | 81.8% | 83.9% | 79.5% | 38.8% | 87.3% | 114% | 109% | 90.9% | 80.9% | 110% | 94.6% | 108% | –
COc1cc(C2CC(c3cccc(Br)c3)=NN2C(C)=O)cc(OC)c1OC (stereo unspecified) | 59.1% | 52.7% | 41.8% | -27.7% (active) | 48.4% | 39.8% | 39.1% | 19.1% | 14.9% | 19% | 46.3% | 4.29% (active) | 46.5% | 41.7% | 45.3% | -17.3% (active) | -22% (active) | 34.6% | -19.5% (active) | –
CC(=O)CC[C@H]1C(=O)N[C@@H](C(C)C)C(=O)N[C@@H](Cc2cc(O)cc(F)c2)C(=O)N2CCC[C@H](N2)C(=O)O[C@H](/C(C)=C/C=C/C(=O)OC(C)(C)C)C/C=C/C=C/[C@H](O)[C@H](C)[C@H]1O | 62.3% | 71.3% | 53.7% | 56.2% | 62.6% | 62.6% | 57.4% | 82.3% | 46.3% | 49.5% | 16.7% | 37.1% | 88.6% | 56.6% | 48.8% | 43.8% | 54.2% | 55.9% | 77.7% | –
CC(=O)N1N=C(c2ccc(Nc3nc(Nc4ccc(F)cc4)nc(Nc4ccc(Cl)cc4)n3)cc2)CC1c1ccc(Cl)cc1 (stereo unspecified) | 109% | 87.3% | 107% | 56.8% | 110% | 83.1% | 83% | 88.9% | 110% | 98.2% | 102% | 82.7% | 95.1% | 94.2% | 97.2% | 66.1% | 123% | 95.8% | 91.1% | –
Cc1nc(NC(=O)COc2ccc(/C=C3\Cc4ccc(Cl)cc4C3=O)cc2)sc1C | 97.4% | 103% | 103% | -88.5% (active) | 310% | 93.7% | 86.1% | 139% | 100% | 83.1% | 93.2% | 103% | 105% | 113% | 114% | -69.8% (active) | 105% | 139% | 96.3% | –
COc1ccn2c(C(C)=O)cc(C(=O)c3ccc4c(c3)Sc3ccccc3N4)c2c1 | 27.3% | 37.6% | 25.3% | 28.3% | 29.6% | 20.7% | 15.9% | -17.8% (active) | 8.15% (active) | 13.1% | 5.07% (active) | 11.1% | 36.9% | 50.2% | 18.8% | 34.9% | -47.8% (active) | 41.9% | 12.7% | –
COc1ccc(CN2c3ccccc3CCc3ccccc32)cc1F | 27.2% | 41.1% | 39.1% | 43.2% | 62.7% | 35.6% | 29.7% | -6.65% (active) | 4.49% (active) | 16.2% | 11.6% | 8.72% (active) | 40.7% | 42% | 38.4% | 51.7% | -41.7% (active) | 30.2% | 11.1% | –
O=C1c2ccccc2NC(n2sc3ccccc3c2=O)N1c1ccccc1 (stereo unspecified) | 99.5% | 85.5% | 98.4% | 78.4% | 109% | 99.6% | 93.9% | 89.2% | 104% | 99.4% | 87.4% | 101% | 110% | 98.5% | 103% | – | 101% | 106% | 95% | –
O=c1c2cc(F)ccc2sc2c(N3CCNCC3)nc3ccc(F)cc3c12 | 90.5% | 66.4% | 54.2% | 31.8% | 26.6% | -41.6% (active) | -96.9% (active) | 45.5% | -12.1% (active) | -36.5% (active) | -46.3% (active) | – | 60.3% | -63.8% (active) | 84% | 36.3% | -84.1% (active) | 46.6% | 4.72% (active) | 3.1% (active)
Cc1ccccc1C(=O)NN | 99.9% | 108% | 108% | 70.7% | 105% | 106% | 98.3% | 117% | 100% | 92.3% | 86.2% | – | 121% | 117% | 98.8% | 85.8% | 126% | 106% | – | 109%
CCCCCCNC(=O)Oc1ccc(/C(=C(\C)c2ccc(Cl)cc2)c2ccc(OCCN(CC)CC)cc2)cc1 | 95.6% | 73.6% | 76.2% | 41.8% | 85% | 85.6% | 89.9% | 93.7% | 54.6% | 35.3% | -10.8% (active) | 51.6% | 72.1% | 60.5% | 83.1% | 55.2% | – | 67.5% | 72.7% | –
CC(C)(C)NC(=O)C(OC(=O)c1cccc(Cl)c1)c1ccc(Cl)cc1 (stereo unspecified) | 96.1% | 109% | 101% | 90.1% | 93.2% | 107% | 99.3% | 83.1% | 103% | 107% | 103% | 102% | 94.5% | 105% | 93.1% | – | 103% | 110% | 101% | –
CCc1ccc(Oc2c(-c3ccc(OCc4ccc(Cl)cc4)cc3O)n[nH]c2C(F)(F)F)cc1 | 11.4% | 15.7% | 15.3% | -10.4% (active) | 16.1% | 5.7% (active) | 29.6% | 11.2% | 11.7% | -3.23% (active) | 12.7% | 1.99% (active) | 85.9% | 16.5% | 27% | 22% | 0.589% (active) | 27.9% | 16.5% | –
Cc1ccc(C(C)C)cc1C(=O)C[n+]1ccccc1 | 107% | 99.7% | 102% | 87.5% | 103% | 95.6% | 99.6% | 81.5% | 113% | 88.4% | 86.1% | 114% | 91.1% | 101% | 97.7% | 98.6% | – | 100% | 107% | –
Cc1nn(-c2ccccc2)c2c1N=c1s/c(=C\c3ccc(C(F)(F)F)cc3)c(=O)n1CN2 | 47.1% | 59.3% | 71.4% | 43.4% | 80% | 59.8% | 59.9% | 63.5% | 38.3% | 98.8% | 97.9% | 16.2% | 93.4% | 51.2% | 91.5% | 68.3% | 138% | 96.9% | 40.4% | –
Cc1ccc(S(=O)(=O)N/N=C/C2(c3ccccc3)CC2)cc1 | 126% | 99% | 98.7% | 93.2% | 120% | 109% | 92.6% | 86.6% | 88.5% | 90.5% | 101% | 96.9% | 109% | 98.8% | 110% | 116% | – | 102% | – | –
N[C@@H](Cc1ccccc1)[C@@H](O)C(=O)NCc1ccc(F)cc1 | 117% | 103% | 93.4% | 90.8% | 105% | 108% | 91.3% | 96.2% | 111% | 109% | 95.1% | – | 98.7% | 103% | 120% | 107% | 117% | 104% | 110% | 104%
